Experimental data from PubChem BioAssay (NCATS).
Inconclusive results are not listed. Where a call stands in place of a potency, no number is given. Calls of active or inactive are those of the source. Calls come from the whole dose curve; as a rule, active = well fitted curve in the direction sought with a large enough effect; inconclusive = small, poorly fitted or top-dose-only effect, or another doubt; inactive = no such curve, though single readings can be large; an effect the other way counts as inactive or inconclusive.

Experiments:
[1] = qHTS to identify inhibitors of the type 1 interferon - major histocompatibility complex class I in skeletal muscle: primary screen against the NCATS Pharmaceutical Collection (AID 1347407);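 note: luminescence of HiBiT knocked into endogenous HLA-B as interferon-induced MHC class I level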
Excerpt: (§1) Assay Submitter (PI): Travis B. Kinder Ph.D. & James Inglese Ph.D.
(§2) Assay Development and Screening Technology Laboratory (ADST)
(§3) National Center for Advancing Translational Sciences (NCATS), Rockville, MD
(§4) National Institute of Health (NIH), Bethesda, Maryland
(§5) Idiopathic inflammatory myopathies, collectively referred to as myositis, are a group of rare autoimmune diseases characterized by skeletal muscle inflammation, weakness, and usually accompanied by systemic pathologies of the skin, lungs, or vasculature. Current immunosuppressive therapies and glucocorticoids are often not curative and are accompanied by harsh side effects, especially in children with juvenile myositis. […] We conducted quantitative high throughput screening on 6,576 compounds (4,679 unique) through a series of cell-based assays to identify those that inhibit the IFN-stimulated expression of MHC class I in muscle precursor cells (myoblasts). […]
(§6) The primary screen utilized CRISPR/Cas9 genome-engineering of immortalized human myoblasts, C25cl48, where a pro-luminescent reporter HiBit was fused to the C-terminus of endogenous MHC class I allele HLA-B*08:01 (HLA-B HiBit myoblasts). […] After 24 hrs of treatment, cells were assayed by Nano-Glo HiBiT Lytic Detection System (Promega) and luminescence measured by a ViewLux 1430 Ultra HTS (Perkin Elmer). […]

[2] = qHTS to identify inhibitors of the type 1 interferon - major histocompatibility complex class I in skeletal muscle: primary screen against the NCATS LOPAC collection (AID 1347405);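 note: human myoblasts with HiBiT tag on endogenous HLA-B stimulated by IFN-beta; lytic HiBiT luminescence reporting HLA-B protein level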; note: potency is the fitted concentration of half-maximal effect
Excerpt: as §1, §2, §3, §4, §5, §6

[3] = qHTS for inhibitors of adenylyl cyclases using a fission yeast platform: a pilot screen against the NCATS LOPAC library (AID 1347410)
Procedure, shortened: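 S. pombe CHP2027 (AC9-GNAS-PDE4D2) carrying PKA-repressed fbp1-GFP, incubated 18 h at 30C in EMM with LOPAC compounds at up to 57 uM. GFP gain-of-signal read by laser scanning cytometry; DMSO negative control.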

[4] = qHTS for Antimalaria activity screened against the NCATS CANVASS Library (AID 1347380); note: potency is the fitted concentration of half-maximal effect; nearly all actives have a fitted effect of over 40% in size; conditions: P. falciparum Dd2 growth, SYBR Green fluorescence, 72 h
Procedure, shortened: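 Growth inhibition of asexual erythrocytic P. falciparum Dd2 was quantified by SYBR Green DNA staining. Cultures grew 72 h with compound (11-point series) in hypoxic gas at 37C; lysis and staining lasted 18 h.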

[5] = Inflammasome Signaling qHTS Counterscreen: IL-1-beta AlphaLISA counterscreen against the NCATS CANVASS Library (AID 1347381);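 note: cell-free check with purified IL-1β in medium and no THP-1 cells; series mostly up to about 57 µM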
Procedure, shortened: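 To flag interference with the AlphaLISA read-out, a known amount of purified IL-1-beta (4 pg) replaced cell supernatant. Detection used anti-IL-1-beta acceptor beads, biotinylated antibody and streptavidin donor beads at room temperature.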

[6] = qHTS for Activators of p53 Stress Response Pathway screened against the NCATS CANVASS Library (AID 1347388); conditions: p53RE-bla HCT-116, beta-lactamase reporter, 16 h; note: potency is the fitted concentration of half-maximal effect
Procedure, shortened: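 p53RE-bla HCT-116 cells (4000/well) were plated 5 h at 37C, exposed to compounds for 16 h at 37C over an 11-point concentration series, then loaded with CCF4 for 2 h at room temperature; 460/530 nm emission ratio read.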

[7] = qHTS assay for small molecule disruptors of mitochondrial membrane potential screened against the NCATS CANVASS Library (AID 1347389); conditions: HepG2 mitochondrial membrane potential, m-MPI red/green ratio, 1.5 h; note: potency is the fitted concentration of half-maximal effect; nearly all actives have a fitted effect of over 60% in size
Procedure, shortened: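 Compounds tested in 11-point qHTS series on HepG2 cells for 1 hr; membrane-potential dye added for 30 min at 37C. Lower red-to-green ratio indicates loss of potential.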

[8] = qHTS for activators of Nrf2/ARE signaling pathway screened against the NCATS CANVASS Library (AID 1347391); note: nearly all actives have a fitted effect of over 60% in size
Procedure, shortened: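 Cells carrying an ARE-driven beta-lactamase reporter (HepG2 background) are dosed for 16 h, then stained with CCF4. Cell viability in the same wells is measured by CellTiter-Glo luminescence.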

[9] = Vero-766 cells viability qHTS against the NCATS CANVASS Library: Counterscreen for Zika virus inhibition assay (AID 1347394); conditions: Vero 766 viability, CellTiter-Glo luminescence, 72 h; note: potency is the fitted concentration of half-maximal effect; nearly all actives have a fitted effect of over 60% in size
Procedure, shortened: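 Vero 766 cells (1000/well), without Zika virus, were exposed to compounds for 72 h at 37C. Viability was measured by CellTiter Glo luminescence. Media-only wells served as 100% inhibition.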

[10] = Redox Reaction Profiling qHTS: Assay Interference Panel against the NCATS CANVASS Library (AID 1347401)
Procedure, shortened: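 Resazurin (5 uM) conversion to resorufin measured with 200 uM DTT in 50 mM HEPES pH 7.3, 50 mM NaCl. Compounds tested in 11-point qHTS series. Fluorescence (ex 525/em 598 nm) read before and after 15 min dark incubation.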

Question: Which outcome [1] does the source give for `Oc1cccc(-c2c3nc(c(-c4cccc(O)c4)c4ccc([nH]4)c(-c4cccc(O)c4)c4nc(c(-c5cccc(O)c5)c5ccc2[nH]5)CC4)C=C3)c1` here?
Answer: Its outcome is “inactive”.

Question: With `NCCCC(=O)O` as the molecule, how does the Potency [2] read?
Answer: Its Potency is “inactive”.

Question: And the outcome [3]?
Answer: Its outcome is “inactive”.

Question: What does the source list for `CN[C@H]1CC[C@@H](c2ccc(Cl)c(Cl)c2)c2ccccc21`?
Answer: Potency [2]: 28.2 µM (active); outcome [3]: inactive

Question: With `CC(C)CC(=O)c1c(O)cc2c(c1O)C(CC(C)C)C1=C(O2)C(C)(C)C(=O)C(C)(C)C1=O` (configuration not stated) as the molecule, how does the Potency [4] read?
Answer: Its Potency is 0.594 µM (active).

Question: What about the outcome [5] of the same molecule?
Answer: The outcome was “inactive”.

Question: And the Potency [6]?
Answer: The Potency was 20.9 µM (active).

Question: What about the Potency [7] of the same molecule?
Answer: Its Potency is 3.31 µM (active).

Question: And the outcome [8]?
Answer: Its outcome is “inactive”.

Question: And the Potency [9]?
Answer: Its Potency is 6.6 µM (active).

Question: What about the outcome [10] of the same molecule?
Answer: Its outcome is “inactive”.
